PubChem BioAssay AID372 (MTDP, 2006)
Out of some 100,000 compounds screened, about 770 (0.77%) were called active. The entries come from a sample that favours actives as a whole. Values without a mark were called inactive. Cut-off read from the data, not from the text of the source: active = inhibition above about 50%; inactive = the rest.

What follows are compounds tested against Gag-Pol polyprotein (Human immunodeficiency virus type 1 group M subtype B (isolate HXB2)) (UniProt P04585) (assay: RNase H inhibition, HIV 1 Gag Pol polyprotein, FRET biochemical assay, screening (AID 372)). Details: HIV-1 RT RNase H, FRET RNA/DNA substrate fluorescence; at 10 µM; stronger effect = higher value.
For `COc1cc(/C=C(\C#N)C(=O)Nc2ccc(F)cc2)c([N+](=O)[O-])cc1OC`, the inhibition was 3%. For `Cc1cc(Br)ccc1N1C(=O)/C(=C/c2cccs2)C(=O)NC1=S`, the inhibition was 16%. Work on `O=C1C(Cl)=CC(=NS(=O)(=O)c2ccccc2)C=C1Br` yielded an inhibition of 26%. `O=C1S/C(=C/c2ccccc2F)C(=O)N1CNc1ccc(I)cc1` was tested, and the inhibition was 57% (active). Work on `CC1=NN(c2ccc(S(N)(=O)=O)cc2)C(=O)/C1=C\c1ccc(-c2ccc(Cl)c(C(=O)O)c2)o1` yielded an inhibition of 6%. `O=C1NC(=O)N(c2ccc3c(c2)OCO3)C(=O)/C1=C/c1ccc(-c2cccc([N+](=O)[O-])c2)o1` gave an inhibition of 0%. `Cc1ccc(OCCOc2cccc(/C=C3/SC(=S)NC3=O)c2)cc1` was tested, and the inhibition was 56% (active). For `CC(NC(=O)CN1C(=O)c2ccccc2C1=O)c1ccccc1` (stereo not given), the inhibition was 3%. For `COc1cc([N+](=O)[O-])cc(/C=C2\C(=O)NC(=O)N(c3ccc(Cl)cc3)C2=O)c1O`, the inhibition was 7%. With `Cc1ccc(C(=O)O)cc1NC(=O)C1CC=CCC1C(=O)O` (stereo not given) the inhibition was 10%. With `O=C(Nc1nnc(Cc2ccccc2F)s1)Nc1ccc(Cl)cc1Cl` the inhibition was 18%. `CCc1nnc(NC(=O)CCCOc2ccc(Cl)cc2Cl)s1` was tested, and the inhibition was 1%. With `CCOC(=O)C1=C(C)N=c2s/c(=C\c3ccc(-c4cc(C)c(C)c([N+](=O)[O-])c4)o3)c(=O)n2C1c1ccc(OC)cc1` (stereo not given) the inhibition was 55% (active). `O=C(c1c(Cl)cccc1Cl)N1CCN(c2ccc(F)cc2)CC1` was tested, and the inhibition was 54% (active). For `CCOc1cccc(NC(=O)/C(C#N)=C\c2ccc(-c3cccc([N+](=O)[O-])c3)o2)c1`, the inhibition was 10%. `O=C(COc1ccccc1)Nc1cc(C(F)(F)F)cc(C(F)(F)F)c1` gave an inhibition of 0%. With `CCc1ccc(OCCN2CCOCC2)cc1` the inhibition was 50% (active). `O=C(/C=C/c1cccc([N+](=O)[O-])c1)Nc1ccc(-c2nc3ccccc3o2)c(O)c1` gave an inhibition of 14%. `c1ccc(Nc2nc(-c3ccccc3)[n+](-c3ccccc3)s2)cc1` was tested, and the inhibition was 30%. In the case of `N#C/C(=C/c1ccc(Cl)cc1)C(=O)Nc1ccc(Cl)cc1`, the inhibition is reported as 3%. `Cc1ccc(C(=O)Nc2ccc(I)cc2)o1` was tested, and the inhibition was 0%. With `CCOc1cc(/C=C2/C(=O)NN(c3ccc(I)cc3)C2=O)ccc1O` the inhibition was 11%. Work on `COc1cc([N+](=O)[O-])ccc1NC(=O)c1ccccc1` yielded an inhibition of 16%. `Oc1ccc(/C=N/N=C/c2ccc(O)c(O)c2)cc1O` was tested, and the inhibition was 69% (active). `Cc1cc(/C=C2\NC(=O)NC2=O)c(C)n1-c1cccc([N+](=O)[O-])c1` gave an inhibition of 29%. `Cc1ccc(N=C2NC(=O)/C(=C/c3ccc(-c4ccc(Cl)c([N+](=O)[O-])c4)o3)S2)cc1Cl` gave an inhibition of 31%. `CCOc1ccc(OCCOCCOc2ccccc2Cl)cc1` was tested, and the inhibition was 8%. Compound `COc1ccc(/C=C2/SC(=O)N(CNc3ccccc3)C2=O)cc1` has an inhibition of 9%. `O=C(Nc1nc2ccccc2n1Cc1ccc(Cl)cc1)c1ccc(Cl)cc1` gave an inhibition of 11%. `CC(C)(C)c1ccc(C(=O)Nc2ccc(NC(=O)c3sc4ccccc4c3Cl)cc2)cc1` showed an inhibition of 24%. For `CC1=NN(c2ccc(S(N)(=O)=O)cc2)C(=O)/C1=C\c1ccc(-c2ccc(S(N)(=O)=O)cc2)o1`, the inhibition was 32%. `O=c1/c(=C/c2ccc(-c3ccccc3Cl)o2)sc2nc3ccccc3n12` was tested, and the inhibition was 3%. `O=C(COc1ccc(Br)cc1)Nc1ccc(-c2nc3cc(Cl)ccc3o2)cc1` was tested, and the inhibition was 59% (active). With `CC(=O)Nc1cccc(NC(=O)c2ccc(Cl)cc2Cl)c1` the inhibition was 3%. `Cc1cccc(CSCc2nnc(NC(=O)Nc3ccc(Cl)cc3)s2)c1` showed an inhibition of 31%. With `CN1C(=O)NC(=O)/C(=C/c2ccc(-c3ccc([N+](=O)[O-])cc3Cl)o2)C1=O` the inhibition was 55% (active). In the case of `COc1cc(/C=c2\sc3nc4c(C)c(C)ccc4n3c2=O)cc(Cl)c1O`, the inhibition is reported as 31%. With `CC(=C\c1ccccc1)/C=C1/SC(=Nc2ccc(F)cc2)NC1=O` the inhibition was 13%. With `COc1cc([N+](=O)[O-])ccc1NC(=O)c1cc2ccccc2cc1OC` the inhibition was 53% (active). For `COC(=O)c1ccccc1NC(=O)c1cccc(C)c1`, the inhibition was 4%. `C=CCn1c(-c2nonc2NC(C)=O)nc2ccccc21` was tested, and the inhibition was 42%. With `CCOC(=O)c1cc(Br)c(Cl)cc1[N+](=O)[O-]` the inhibition was 10%. Work on `O=C(N/N=C/c1ccccc1[N+](=O)[O-])c1cc(O)cc(O)c1` yielded an inhibition of 3%. `O=C1NC(=S)N(c2cccc(Cl)c2Cl)C(=O)/C1=C/c1ccc(I)o1` was tested, and the inhibition was 45%. With `Cc1cccc(-n2c(O)c(/C=C3\C=CC=N3)c(=O)[nH]c2=S)c1` the inhibition was 11%. For `Cc1cc(C)cc(OCC(=O)Nc2cccc(-c3nc4ccccc4s3)c2)c1`, the inhibition was 53% (active). Work on `O=C(Nc1ccccc1NC(=O)c1ccccc1)c1ccccc1` yielded an inhibition of 0%. Work on `O=C(Nc1ccc(OCc2ccccc2)cc1)c1cccc2ccccc12` yielded an inhibition of 15%. With `CCOC(=O)C1=C(C)N=c2s/c(=C/c3ccc(-c4cccc(C(F)(F)F)c4)o3)c(=O)n2C1c1cccs1` (stereo not given) the inhibition was 6%. With `Oc1[nH]c2ccc(Br)cc2c1N=Nc1ccc2ccccc2n1` the inhibition was 52% (active). `CC(=O)C1=C(O)C(=O)N(Cc2ccccc2)C1c1ccc([N+](=O)[O-])cc1` (stereo not given) was tested, and the inhibition was 12%. With `O=S(=O)(Nc1nc2ccccc2s1)c1cccc2cccnc12` the inhibition was 8%. Work on `Cc1ccc(C(=O)Nc2ccc3nn(-c4ccc(F)cc4)nc3c2)cc1[N+](=O)[O-]` yielded an inhibition of 40%. In the case of `O=C(COc1ccc(Cl)cc1Cl)Nc1ccccc1F`, the inhibition is reported as 27%. `COc1ccc(C2CC(=O)C3=C(C2)NC(C)=C(C(=O)OCC(C)C)C3c2cc3c(cc2Cl)OCO3)cc1` (stereo not given) showed an inhibition of 10%. `Cc1c(/C=C2/C(=O)NC(=O)N(Cc3ccco3)C2=O)c2ccccc2n1CC(N)=O` showed an inhibition of 27%. `COc1ccc(/C=C2/C(=O)NC(=O)N(Cc3ccco3)C2=O)cc1C` gave an inhibition of 12%. `CCOC(=O)c1sc(N/N=C/c2ccccc2C(F)(F)F)nc1C` was tested, and the inhibition was 15%. In the case of `COc1ccc(CC(=O)Nc2ccc(Br)cc2C)cc1OC`, the inhibition is reported as 50% (active). Work on `CCOC(=O)c1c(NC(=O)COc2ccc(Cl)cc2)sc2c1CCN(C(=O)OCC)C2` yielded an inhibition of 38%. `CC1=C(C(=O)OCc2ccccc2)C(c2ccc(C)s2)NC(=O)N1` (stereo not given) was tested, and the inhibition was 55% (active). Compound `O=C(Nc1ccc(Cl)cc1)c1ccc(Br)o1` has an inhibition of 8%. Compound `CN1C(=O)C(=Cc2ccc(I)o2)C(=O)N(C)C1=S` has an inhibition of 21%. For `O=C(COc1ccc(Cl)cc1)Oc1ccc2c(c1)oc(=O)c1ccccc12`, the inhibition was 54% (active). With `CC1=NN(c2cccc(C(=O)O)c2)C(=O)/C1=C\c1ccc(-c2ccc([N+](=O)[O-])cc2)o1` the inhibition was 7%. Work on `COc1cc(/C=C2\SC(N)=NC2=O)cc(Br)c1OC(=O)c1cccc2ccccc12` yielded an inhibition of 35%. For `Cc1cc2nn(-c3ccccc3)nc2cc1NC(=O)/C=C/c1ccc(Cl)cc1`, the inhibition was 54% (active). In the case of `CC(=O)Nc1ccc2c(c1)C(=O)OC2(c1ccc(N(C)C)cc1)c1ccc(N(C)C)cc1`, the inhibition is reported as 17%. For `C=CCN1C(=O)/C(=C/c2cc(C)n(-c3ccc(C(=O)O)cc3C)c2C)C(=O)NC1=S`, the inhibition was 6%. Work on `Cc1ccccc1S(=O)(=O)N=C1C=CC(=O)C(Cl)=C1` yielded an inhibition of 11%. `CCN(CC)c1ccc(NS(=O)(=O)c2ccc(Cl)cc2)cc1` was tested, and the inhibition was 28%. In the case of `Nc1cccc(-c2nc3cc(Cl)cc(Cl)c3o2)c1`, the inhibition is reported as 55% (active). Compound `CC(C)c1ccc(/C=C/C(=O)Nn2cnnc2)cc1` has an inhibition of 0%. `Cc1ccccc1C(=O)NC(=S)Nc1cc(-c2nc3ccccc3o2)ccc1Cl` was tested, and the inhibition was 53% (active). For `CCCN1CCC(NCCc2ccc(F)cc2)CC1`, the inhibition was 1%. With `O=c1oc2ccc(O)c(-c3ccccc3Cl)c2s1` the inhibition was 2%. Work on `C/C(=N/NC(=O)c1ccc2c(c1)OCO2)c1ccc(Br)s1` yielded an inhibition of 13%. Compound `Cc1cc(S(=O)(=O)Oc2ccc3ccccc3c2)c(Cl)cc1Cl` has an inhibition of 42%. `CCc1ccc(NC(=O)C(CC)c2ccccc2)cc1` (stereo not given) gave an inhibition of 44%. In the case of `COc1ccc(/C=C(\C#N)c2nc(-c3ccc(OC)c(OC)c3)cs2)cc1O`, the inhibition is reported as 25%. `Cc1ccc(OCCCCNC(C)(C)C)c(C)c1` showed an inhibition of 2%. With `O=C(N/N=C/c1ccccc1[N+](=O)[O-])c1ccc(O)c(O)c1` the inhibition was 51% (active). `CCOC(=O)c1c(NC(=O)c2ccc3c(c2)OCCO3)sc2c1CCCC2` showed an inhibition of 5%. In the case of `CCc1ccc(-c2nc3cc(NC(=O)c4ccc(C)c([N+](=O)[O-])c4)ccc3o2)cc1`, the inhibition is reported as 35%. Work on `COc1ccc(C(=O)NC(=S)Nc2cccc(-c3nc4cc(C)ccc4o3)c2)cc1[N+](=O)[O-]` yielded an inhibition of 23%. For `C=CCN1C(=O)C(O)=C(C(C)=O)C1c1ccc(Br)cc1` (stereo not given), the inhibition was 8%. For `Cc1ccc(N(CC(=O)O)S(C)(=O)=O)cc1C`, the inhibition was 0%. Compound `Cc1ccc(-c2c3c([nH]c(=S)c2C#N)CCCC3)o1` has an inhibition of 8%. For `Cc1ccc(OCC2CNC(=O)O2)cc1` (stereo not given), the inhibition was 10%. In the case of `CN(C)c1ccc(C(c2c[nH]c3ccccc23)c2c[nH]c3ccccc23)cc1`, the inhibition is reported as 23%.
